# Data taken from PubChem BioAssay.
# Activity calls are given as the source filed them.
# Test: FRG1 promoter luciferase signal modulators, primary screen, FRG1 inhibition for FSHD, cell-based, C2C12 myotubes, firefly/Renilla luciferase, luminescence (AID 1084)
# Settings: higher = more signal, called active from +8 up or from −8 down
row,Structure (SMILES),z-score
1,CCOC(=O)[C@H](Cc1ccccc1)NC(=O)CCC1CC(OC(=O)NCCc2ccc(F)cc2)CC2(CCCC(COC(=O)NCCc3ccccc3OC)O2)O1 (some centres undefined),0.865 (inactive)
2,CO[C@H](C1CCCCC1)[C@H](C)C=CCC(=O)OCCCc1ccccc1,0.567 (inactive)
3,O=C1C[C@@H](O)[C@@H](O)[C@@H]2[C@@H]3C(=O)N(Cc4ccccc4)C(=O)[C@@H]3CC[C@@H]12,0.554 (inactive)
4,CCN1C(=O)[C@H]2[C@H]3[C@H](O)[C@H](O)CC(=NOCC(C)C)[C@@H]3CC[C@H]2C1=O,0.0163 (inactive)
5,COC(=O)CC=C[C@@H](C)[C@@H](C=NOC[C@H]1O[C@H](c2ccccc2)C=C[C@@H]1Oc1ccc(OC)cc1)OC,0.532 (inactive)
6,CC(CCN1CCc2nc(-c3ccccc3)c(-c3ccccc3)cc2C1)=NOC[C@@H](O)[C@H]1O[C@@H]2OC(C)(C)O[C@@H]2[C@H]1O,1.54 (inactive)
7,O=C(NN=C1C[C@@H](O)[C@@H](O)[C@@H]2[C@@H]3C(=O)N(C4CCCCC4)C(=O)[C@@H]3CC[C@@H]12)OCc1ccccc1,0.448 (inactive)
8,COc1ccc(O[C@H]2C=C[C@@H](c3ccccc3)O[C@@H]2CON=C(C)CCC(=O)OC[C@H]2O[C@H](c3ccccc3)C=C[C@@H]2Oc2ccc(OC)cc2)cc1,0.634 (inactive)

# Test: binders of probe aFST on microarray, primary screen, stem cell growth factor project, biochemical, small-molecule microarray, fluorescence 635/667 (AID 1086);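 also: score merges 667 nm fluorescence with signal-to-noise of each printed compound spot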
# Settings: higher = more signal
row,Structure (SMILES),composite z-score
1,CCOC(=O)NN=C1C[C@@H](O)[C@@H](O)[C@@H]2[C@@H]3C(=O)N([C@@H](C)c4ccccc4)C(=O)[C@@H]3CC[C@@H]12,0.517
2,COC(=O)[C@@H]1CC[C@H](C)[C@@H](c2ccc(C)cc2)N1C(=O)c1ccc(C=NO[C@@H](C)c2cn([C@H](CO)Cc3ccccc3)nn2)cc1,0.517
3,O=C1CCCC=C1C(O)CCOC(c1ccccc1)(c1ccccc1)c1ccccc1 (centres undefined),-0.405
4,COC(=O)CC=C[C@@H](C)[C@@H]1C=C[C@H](O)[C@@H](CO)O1,0.225
5,C[C@@H](ON=C1[C@H]2CCn3c(=O)n(-c4ccccc4)c(=O)n3[C@H]2[C@H](O)[C@@H]2O[C@H]12)c1cn([C@@H]2COC[C@H]2O)nn1,0.236
6,CO[C@@H]1COC(=O)[C@H](CCSC)NC(=O)CC=C[C@@H](C)COC(=O)CCC[C@H]1C,1.41
7,COc1cccc([C@@H]2Oc3ccc(OC)cc3C(=O)[C@H]2O)c1,-0.0662
8,C=CC1=C[C@H](O)[C@@H]2O[C@@H]2C12OCCCO2,-0.136
9,CCOC(=O)NN=C1C[C@@H](O)[C@@H](O)[C@@H]2[C@@H]3C(=O)N(Cc4ccccc4)C(=O)[C@@H]3CC[C@H]12,0.0387
10,COC(=O)[C@@H]1CC[C@H](C)[C@@H](c2ccc(C)cc2)N1C(=O)c1ccc(C=NO[C@H](C)c2cn([C@H](CO)Cc3ccccc3)nn2)cc1,0.517
11,COc1cc(O)c(C(=O)C=Cc2ccc3c(c2)OCO3)c(OC)c1,-0.155
12,CCOC(=O)[C@H](CC(C)C)NC(=O)CCC1CC(OC(=O)NCc2cccc3ccccc23)CC2(CCCC(COC(=O)NCC3CCCCC3)O2)O1 (some centres undefined),0.615
13,Cc1cc2c(c(=O)o1)[C@@H](O)[C@H]1O[C@H]1C2=O,0.163
14,Cc1ccc(S(=O)(=O)NC(CCc2ccccc2)CC(=O)C(C)(C)C)cc1 (centres undefined),0.195
15,C[C@@H](c1ccccc1)N1C(=O)[C@H]2[C@H]3[C@H](O)[C@H](O)CC(=NO[C@@H]4O[C@H](CO)[C@@H](O)[C@H](O)[C@H]4O)[C@@H]3CC[C@H]2C1=O,0.205
16,CCN1C(=O)[C@@H]2[C@H]3C(=CC[C@@H]2C1=O)C1(OCCCO1)[C@H]1O[C@H]1[C@H]3O,0.404
17,CCOC(=O)[C@H](CC(C)C)NC(=O)CCC1CC(OC(=O)NCc2cccc3ccccc23)CC2(CCCC(COC(=O)NCCCN3CCCC3=O)O2)O1 (some centres undefined),0.253
18,CC(=O)OC[C@H]1OC(ON=CC[C@@H]2C=C[C@H](OC(C)=O)[C@@H](COC(C)=O)O2)[C@H](OC(C)=O)[C@@H](OC(C)=O)[C@@H]1OC(C)=O (some centres undefined),0.52

row,Structure (SMILES),composite z-score
1,COc1ccc(O[C@@H]2[C@H](O)CO[C@@H]2C=Cc2ccccc2)cc1,0.0116
2,O=C1[C@H]2[C@H]3[C@H](O)[C@H](O)CC(=NOC[C@@H](O)COCc4ccco4)[C@H]3CC[C@H]2C(=O)N1C[C@@H]1CCCO1,-0.181
3,CC(C)=CCCC(C)=CCON=C1C[C@@H](O)[C@@H](O)[C@@H]2[C@@H]3C(=O)N(C(C)(C)C)C(=O)[C@@H]3CC[C@@H]12,0.13
4,C#CCCCON=C1C[C@@H](O)[C@@H](O)[C@@H]2[C@@H]3C(=O)N(CCC(=O)OCC)C(=O)[C@@H]3CC[C@H]12,0.593
5,C[C@H]1CC[C@H]2C(=O)O[C@H](COc3ccc(C(C)(C)C)cc3)CN2[C@@H]1c1ccc(Br)cc1,0.125
6,CC(C)=CCCC(C)=CCON=C1C[C@@H](O)[C@@H](O)[C@@H]2[C@@H]3C(=O)N(c4cccc(Oc5ccccc5)c4)C(=O)[C@@H]3CC[C@@H]12,0.34
7,COc1ccc(O[C@H]2C=C[C@@H](c3ccccc3)O[C@@H]2COC(=O)CCC(C)=NOC(C)CN2CCCc3nc(C)c(C)cc32)cc1 (some centres undefined),0.506
8,COC(=O)[C@H](C)NC(=O)CCC1CC(OC(=O)NCc2cccc3ccccc23)CC2(CCCC(COC(=O)NCC(c3ccccc3)c3ccccc3)O2)O1 (some centres undefined),0.157
9,C=COC[C@@H]1CN2[C@@H](CC[C@@H](C)[C@@H]2c2ccc(Br)cc2)C(=O)O1,-0.171
10,CCOC(=O)[C@H](CC(C)C)NC(=O)CCC1CC(OC(=O)NCc2cccc3ccccc23)CC2(CCCC(COC(=O)NCCC(C)C)O2)O1 (some centres undefined),-0.128
11,CCOC(=O)[C@H](Cc1ccccc1)NC(=O)CCC1CC(OC(=O)NCCc2ccc(F)cc2)CC2(CCCC(COC(=O)NCCc3ccccc3OC)O2)O1 (some centres undefined),0.759
12,CO[C@H](C1CCCCC1)[C@H](C)C=CCC(=O)OCCCc1ccccc1,-0.175
13,O=C1C[C@@H](O)[C@@H](O)[C@@H]2[C@@H]3C(=O)N(Cc4ccccc4)C(=O)[C@@H]3CC[C@@H]12,-0.0427
14,CCN1C(=O)[C@H]2[C@H]3[C@H](O)[C@H](O)CC(=NOCC(C)C)[C@@H]3CC[C@H]2C1=O,0.124
15,COC(=O)CC=C[C@@H](C)[C@@H](C=NOC[C@H]1O[C@H](c2ccccc2)C=C[C@@H]1Oc1ccc(OC)cc1)OC,-0.251
16,CC(CCN1CCc2nc(-c3ccccc3)c(-c3ccccc3)cc2C1)=NOC[C@@H](O)[C@H]1O[C@@H]2OC(C)(C)O[C@@H]2[C@H]1O,0.319
17,O=C(NN=C1C[C@@H](O)[C@@H](O)[C@@H]2[C@@H]3C(=O)N(C4CCCCC4)C(=O)[C@@H]3CC[C@@H]12)OCc1ccccc1,0.818
18,COc1ccc(O[C@H]2C=C[C@@H](c3ccccc3)O[C@@H]2CON=C(C)CCC(=O)OC[C@H]2O[C@H](c3ccccc3)C=C[C@@H]2Oc2ccc(OC)cc2)cc1,-0.677
